Bioassay records: PubChem BioAssay, National Center for Advancing Translational Sciences (NCATS)
An excerpt weighted towards active compounds, which were near 1.2% of everything screened.
gsp antagonist = qHTS for Antagonists of gsp, the Etiologic Mutation Responsible for Fibrous Dysplasia/McCune-Albright Syndrome: qHTS; gsp-mutant cells, cAMP HTRF, 30 min; Potency, µM (top dose mostly 76.9 µM), for the others: at the highest dose activity change, negative = inhibition, actives largely listed as inhibitors; 340,000 compounds, 0.4% hits; calls by dose curve; cell line not stated here;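 note: intracellular cAMP measured with PDE inhibitor Ro 20-1724 present during compound exposure; potency is the fitted concentration of half-maximal effect; % is set by controls: 0 for no effect and ±100 for the full control effect; nearly all actives have a fitted effect of over 65% in size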
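HTRF cAMP measurement after 30 min RT detection following 30 min, 37C compound treatment alongside […] (added as 300 uM solution) in G418-selected cells seeded at 2000/well and grown 16–24 h.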
CCT chaperon mod = High-Throughput Screening for Modulators of Cytosolic Chaperonin Activity; activity change, % (no concentration beside the values), hits read low; 360,000 compounds, 0.3% hits; purified chaperonin ATPase assay, HTRF ADP detection, 30 min; AID 651819, 2012; in the data active = activity change below about -30%; note: % is set by controls: 0 for no effect and ±100 for the full control effect
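First, chaperonin was dispensed at 40 nM or 20 nM final depending on batch activity. Next, compounds were pinned at 76 uM and ATP added at 10 uM. After 30 min at 37 °C, ADP detection reagents ran 30 min at ambient temperature.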
gsp agonist = qHTS for Agonist of gsp, the Etiologic Mutation Responsible for Fibrous Dysplasia/McCune-Albright Syndrome: qHTS | gsp mutant cells, cAMP HTRF, 30 min | Potency, µM (top dose mostly 76.9 µM), inactives show at the top dose activation (cAMP increase), usual class: activators | 340,000 compounds, 0.13% hits; active = well fitted activation curve with a large enough effect; inconclusive = small, poorly fitted or top-dose-only effect, or another doubt; inactive = no such curve, though single readings can be large or run the other way; cell line not stated here;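 note: phosphodiesterase inhibitor Ro 20-1724 added with compounds to block cAMP breakdown; potency is the fitted concentration of half-maximal effect; nearly all actives have a fitted effect of over 60% in size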
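Cells stably selected in G418 were plated at 2000/well, grown 16-24 hr, then given compounds in DMSO with the PDE inhibitor […] (300 uM solution added) for 30 min at 37C; cAMP was read by HTRF.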
uPA surface inh = qHTS for Inhibitors of Cell Surface uPA Generation | AID 540303, 2011 | 330,000 compounds, 0.31% hits | cell surface uPA generation assay, qHTS | Potency, µM (titrated, usually from 38.3 µM), for inactives: top-dose activity change, negative = inhibition, actives largely listed as inhibitors; active = well fitted inhibition curve with a large enough effect; inconclusive = small, poorly fitted or top-dose-only effect; inactive = no such curve, though single readings can be large or run the other way; tested in mouse RAW 264.7 cells; note: potency is the fitted concentration of half-maximal effect; % is set by controls: 0 for no effect and ±100 for the full control effect; nearly all actives have a fitted effect of over 55% in size
TSHR antag = Antagonists of the Thyroid Stimulating Hormone Receptor: HTS campaign. Thyrotropin receptor (Homo sapiens), P16473. TSHR-expressing cells, TSH-stimulated cAMP HTRF, 2 h; active compounds read low. activity change, negative = inhibition, % at 11.5 µM. 330,000 compounds, 0.2% hits. AID 504810, 2011;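 active = activity change below a set negative limit, meaning inhibition stronger than a set level, cut at about -70% in these data; inconclusive = activity change between two set negative limits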; note: % is set by controls: 0 for no effect and ±100 for the full control effect
Target sequence (P16473 whole entry, looked up): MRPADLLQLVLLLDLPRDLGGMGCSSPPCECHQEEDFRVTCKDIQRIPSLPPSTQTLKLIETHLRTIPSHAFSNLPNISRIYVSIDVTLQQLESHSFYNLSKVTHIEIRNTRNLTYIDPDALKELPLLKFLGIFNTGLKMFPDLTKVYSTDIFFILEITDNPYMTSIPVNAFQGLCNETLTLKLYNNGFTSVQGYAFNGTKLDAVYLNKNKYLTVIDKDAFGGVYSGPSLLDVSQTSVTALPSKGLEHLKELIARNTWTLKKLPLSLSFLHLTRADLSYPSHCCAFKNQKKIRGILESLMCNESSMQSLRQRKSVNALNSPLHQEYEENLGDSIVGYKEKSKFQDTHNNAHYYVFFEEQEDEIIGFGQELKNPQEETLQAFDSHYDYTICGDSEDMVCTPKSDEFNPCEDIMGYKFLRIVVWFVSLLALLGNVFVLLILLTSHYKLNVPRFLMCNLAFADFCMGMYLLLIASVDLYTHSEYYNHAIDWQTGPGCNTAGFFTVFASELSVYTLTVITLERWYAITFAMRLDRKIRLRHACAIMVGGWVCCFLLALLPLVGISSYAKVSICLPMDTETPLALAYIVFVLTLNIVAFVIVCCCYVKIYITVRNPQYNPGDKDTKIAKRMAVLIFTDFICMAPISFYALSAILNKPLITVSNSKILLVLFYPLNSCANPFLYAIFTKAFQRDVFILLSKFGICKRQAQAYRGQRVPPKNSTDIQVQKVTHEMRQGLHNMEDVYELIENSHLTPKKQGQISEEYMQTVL
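Antagonism was scored as loss of TSH-driven cAMP in TSHR cells, stimulated with 4nM TSH (EC80) for 2 hours at 37 deg C and detected by homogeneous HTRF competition immunoassay.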
Mm-Cpn inhibitor = Inhibitors of TCP-1 ring complex (TRiC) of Methanococcus maripaludis (MmCpn): qHTS; 330,000 compounds, 0.031% hits; Potency, µM (doses to about 76.9 µM), for inactives: at the top dose activity, negative = inhibition, hits mostly inhibitors; purified Mm-Cpn ATPase, ADP Transcreener TR-FRET; AID 504842, 2011; active = well fitted inhibition curve with a large enough effect; inconclusive = small, poorly fitted or top-dose-only effect; note: potency is the fitted concentration of half-maximal effect; % is set by controls: 0 for no effect and ±100 for the full control effect; nearly all actives have a fitted effect of over 80% in size
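25 nM Mm-CPN + cpd, 10 min 37°C; + 10 uM ATP, 30 min 37°C; buffer 30 mM Tris pH 7.4, 100 mM KCl, 5 mM MgCl2, 1 mM DTT; Transcreener ADP HTRF detection 30 min RT.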
Starred values were filed as active, the others as inactive; ? = inconclusive; . = no result shown; ! = not confirmed by another sample; [ ] = dose if it differs, or a comment.

SMILES	gsp antagonist	CCT chaperon mod	gsp agonist	uPA surface inh	TSHR antag	Mm-Cpn inhibitor
O=C(/C=C/c1cccc(Cl)c1)c1ccc([N+](=O)[O-])o1	-14.3%	-1.2	.	?	-80.9*	-2.7%
O=C(N/N=C/c1ccc2c(c1)OCO2)c1ccc2c(c1)OCO2	-12.4%	-0.4	1.0%	2.5%	-2.7	-6.4%
O=c1c(O)c(-c2ccc(O)cc2)oc2cc(O)cc(O)c12	6.6%	0.2	.	-15.4%	.	.
O=S(=O)(NNc1ccc(Cl)nn1)c1ccc(F)cc1	-6.6%	-69.2*	15.8%[15.4 µM]	6.1%	13.8	1.4%
CC(=O)Nc1cccc(NC(=O)/C=C/c2ccc(S(=O)(=O)N3CCOCC3)cc2)c1	-6.6%	1.1	-17.5%[15.4 µM]	-6.9%	1.7	0.0%
CCN(CC)S(=O)(=O)c1cccc(NC(=O)Nc2cccc(C(F)(F)F)c2)c1	31.6µM*	-0.7	-33.4%	-17.5%	-74.2*	-23.2%
CCCCNc1c(-c2ccc(-c3ccc(OC)cc3)c(OC)c2)nc2ccccn12	-13.8%	0.8	.	12.6µM*	-30.3	-3.7%
COc1ccc(S(=O)(=O)N2CCc3ccccc32)cc1C(=O)Nc1ccc(C(N)=O)cc1	-8.0%	-0.1	6.3%	14.1µM*	-4.8	-0.4%
COc1ccc(NC(=O)CCc2ccccc2)cc1NC(=O)c1ccco1	-8.8%	-3.9	-17.7%	-7.9%	-1.0	0.4%
Nc1ccccc1SC1CC(=O)N(c2ccc(Cl)c(Cl)c2)C1=O (centres undefined)	-17.2%	0.5	-14.7%	1.0%	-6.1	-0.2%
CC(=O)OCCNc1cc(Sc2nc3ccccc3[nH]2)c2nonc2c1[N+](=O)[O-]	?	1.9	?	0.4%	-88.4*	1.7%
C[C@@H]1Cn2cnc(C(=O)NCC(=O)OC(C)(C)C)c2C(=O)N1	.	-2.1	-15.1%	.	.	.
Cc1ccc(NC(=O)/C=C/c2ccc(S(=O)(=O)N3CCOCC3)cc2)cc1S(=O)(=O)N(C)C	35.5µM*	0.7	13.3%[15.4 µM]	-0.7%	.	.
O=C(COC(=O)CCCNC(=O)c1ccc(Cl)cc1)Nc1cc(Cl)c(Cl)cc1Cl	10.3%	-1.7	-10.4%	-2.0%	-5.8	0.5%
Cc1cccc(NC(=S)NNC(=O)c2csc3c2CCCC3)c1	-6.5%	2.9	-44.3%	-19.8%	-0.6	2.0%
COc1ccc(NC(=O)CCNS(=O)(=O)c2ccc3c(c2)CC(C)N3C(C)=O)cc1 (centres undefined)	-0.1%	-9.4	-5.9%	1.7%	-91.9*	-2.9%
C[C@@H]1CCCCO[C@@H](CN(C)C(=O)Nc2ccccc2)[C@@H](C)CN([C@H](C)CO)C(=O)c2cc(N(C)C)ccc2O1	.	-1.7	14.1µM*	.	.	.
CCOc1ccccc1C(=O)Nc1ccc(C(=O)c2ccccc2)cc1	25.1µM*	-1.0	-13.2%	-59.7%	21.4	2.3%
COc1ccc(/C=N/Nc2nncn2N)cc1Br	-0.3%	-0.5	6.8%[15.4 µM]	-13.3%	12.7	-0.1%
COc1ccccc1NC(=O)c1ccc(NC(=O)c2cc3c(s2)CCC3)cc1	-18.8%	-0.7	-21.8%	3.2%	-30.3	1.0%
CCN(CCCNC(=O)Cn1ncc2c([nH]c3ccc(C)cc32)c1=O)c1cccc(C)c1	4.2%	2.4	-68.5%	3.2%	-132.6*	2.9%
COc1ccc(N2C(=O)C3CCCN3C2c2ccc(C)o2)cc1 (centres undefined)	50.1µM*	-1.9	-5.8%	-3.7%	2.2	3.1%
O=C(NCc1ccc2c(c1)OCO2)c1cc(-c2ccncc2)nc2ccccc12	-10.5%	-0.3	19.7%[15.4 µM]	-1.6%	-8.2	0.2%
COC(=O)C1CCN(Cc2ccc(C)cc2)CC1	2.8%	0.3	-1.1%	1.7%	0.6	-0.5%
Cc1c(C(=O)Nc2nc3ccccc3[nH]2)oc2c(Cl)cccc12	-4.0%	-30.3*	10.4%	-11.0%	-3.2	0.0%
SMILES	gsp antagonist	CCT chaperon mod	gsp agonist	uPA surface inh	TSHR antag	Mm-Cpn inhibitor
COc1ccccc1NC(=S)NC1CCCCC1	0.5%	1.3	20µM*	-0.8%	39.3	1.1%
Cc1ccc(S(=O)(=O)N2[C@@H](c3ccccc3)C(C(=O)O)=CC[C@H]2c2ccc(Cl)c(Cl)c2)cc1	-15.6%	-2.3	20.7%	-5.4%	-11.3	-0.1%
COc1ccc(NC(=O)c2cc(OC)c(OC)c(OC)c2)cc1S(=O)(=O)N1CCCCC1	0.1%	-3.1	-5.6%[15.4 µM]	7.7%	-14.0	2.8%
COc1ccc(OC)c(NC(=O)C2CCCN2C(=O)C2CCC(C)CC2)c1 (centres undefined)	-0.7%	1.2	-23.5%	13.7%	-9.5	1.7%
CCOC(=O)c1ccc(NC(=O)CCc2nc(-c3cccc(C)c3)no2)cc1	35.5µM*	0.0	-10.8%	0.0%	-15.5	0.1%
CC1(C)Cc2nc3sc(C(=O)NCCO)c(N)c3cc2CO1	-1.1%	0.1	-3.0%	-2.0%	1.5	-1.0%
N#Cc1ccc(OCC(=O)OCC(=O)c2ccccc2)cc1	1.9%	-33.2*	-3.4%[15.4 µM]	4.3%	-7.3	0.9%
COC(=O)c1ccc(NC(=O)c2cccc(NC(=O)c3ccccc3)c2)cc1	6.2%	-1.2	-20.9%	5.6%	-8.0	-3.7%
CCn1c(=S)sc2c(=O)n(CC(=O)Nc3cc(OC)ccc3OC)c(C)nc21	-3.9%	0.9	1.6%	5.3%	-0.8	1.5%
O=C(NC1CC1)c1cccc(NC(=O)c2cc(S(=O)(=O)N3CCOCC3)ccc2Cl)c1	8.3%	-32.0*	10.2%[15.4 µM]	6.2%	-5.9	-1.2%
O=C(N/N=C/c1ccc([N+](=O)[O-])o1)c1cc2c(ccc3ccccc32)o1	6.0%	-0.6	?	?	-5.5	0.8%
O=C(Nc1ccc(N2CCCCC2)cc1)c1ccccc1	?	-65.9*	-26.4%	?	0.3	-1.0%
CCCCCCSc1ccc(-c2nc3ccc(Cl)cn3c2NCCCC)cc1OC	9.2%	0.0	.	1.0%	-82.7*	-0.4%
O=C(Nc1ccc(C(=O)c2ccccc2)cc1)c1ccccc1	39.8µM*	2.8	-0.2%[15.4 µM]	1.4%	-1.7	-4.0%
Cc1ccc(C(=O)NCCSc2c(C)[nH]c3ccccc23)cc1[N+](=O)[O-]	35.5µM*	-3.2	-39.2%	-22.1%	-3.8	0.0%
CCOC(=O)C(CC)Sc1ccc2nnc(-c3cccnc3)n2n1 (centres undefined)	17.4%	1.3	46.3%[15.4 µM]	-1.7%	6.4	-2.3%
COCCNC(=O)CN1C(=O)c2cccc3cccc1c23	2.7%	1.3	-0.1%[15.4 µM]	-3.1%	-127.0*	1.0%
O=C(COc1ccccc1)NNc1nc2ccccc2s1	-0.7%	-1.2	-44.2%	4.9%	6.8	0.2%
Cc1nc(Nc2ccccc2O)c2oc3ccccc3c2n1	-4.0%	-0.4	-26.9%	4.2%	-8.3	-4.4%
